Measured values as given in the supplement of paper PMC10849652.
About 7,900 targets were measured; listed, in parts, are those with a hit and a random draw of the rest. About 0.6% of all pairs of compound and target were hits. A number with no mark means an inactive call.

Compound: CNC(=O)C1=CC=CC=C1NC2=NC(=NC=C2Cl)NC3=C(C=C(C=C3)N4CCOCC4)OC
Assay: log2 fold change, soluble protein after heating vs DMSO (PISA); higher = thermal stabilisation; K562 cells, 10 uM, 30 min; active = over 0.2 and 3.5 SD of the protein, either way, in both replicates (recomputed)
Outline: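 K562 cells at 2×10^6 cells/mL were treated for 30 min with 10 μM compound, and aliquots were heated for 3 min over 48°C-58°C before pooling. Extraction used PBS with 0.5% NP-40 at 4°C, and soluble protein was the supernatant after 21,000xg for 90 min, measured by TMTpro 16plex LC-MS/MS with channel sums equalised. Thermal stability values, relative to control samples and from duplicates, are log2 fold changes.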

UniProt Q96RE7, sequence (Q96RE7 whole entry, looked up): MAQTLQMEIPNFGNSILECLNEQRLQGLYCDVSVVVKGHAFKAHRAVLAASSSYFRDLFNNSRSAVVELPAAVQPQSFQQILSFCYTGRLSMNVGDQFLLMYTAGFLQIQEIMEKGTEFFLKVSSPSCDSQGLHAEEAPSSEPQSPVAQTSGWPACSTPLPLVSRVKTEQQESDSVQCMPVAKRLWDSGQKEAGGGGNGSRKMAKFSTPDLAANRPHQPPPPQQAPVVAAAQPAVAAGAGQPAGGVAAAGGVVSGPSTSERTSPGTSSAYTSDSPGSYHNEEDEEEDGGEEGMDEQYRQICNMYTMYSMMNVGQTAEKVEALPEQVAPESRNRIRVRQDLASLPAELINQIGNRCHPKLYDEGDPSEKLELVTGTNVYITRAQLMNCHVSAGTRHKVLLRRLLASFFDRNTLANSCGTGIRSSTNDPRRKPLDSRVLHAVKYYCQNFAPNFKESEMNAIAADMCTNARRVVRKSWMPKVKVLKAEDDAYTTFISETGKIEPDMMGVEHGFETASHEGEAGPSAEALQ
UniProt Q8NI08, sequence (Q8NI08 whole entry, looked up): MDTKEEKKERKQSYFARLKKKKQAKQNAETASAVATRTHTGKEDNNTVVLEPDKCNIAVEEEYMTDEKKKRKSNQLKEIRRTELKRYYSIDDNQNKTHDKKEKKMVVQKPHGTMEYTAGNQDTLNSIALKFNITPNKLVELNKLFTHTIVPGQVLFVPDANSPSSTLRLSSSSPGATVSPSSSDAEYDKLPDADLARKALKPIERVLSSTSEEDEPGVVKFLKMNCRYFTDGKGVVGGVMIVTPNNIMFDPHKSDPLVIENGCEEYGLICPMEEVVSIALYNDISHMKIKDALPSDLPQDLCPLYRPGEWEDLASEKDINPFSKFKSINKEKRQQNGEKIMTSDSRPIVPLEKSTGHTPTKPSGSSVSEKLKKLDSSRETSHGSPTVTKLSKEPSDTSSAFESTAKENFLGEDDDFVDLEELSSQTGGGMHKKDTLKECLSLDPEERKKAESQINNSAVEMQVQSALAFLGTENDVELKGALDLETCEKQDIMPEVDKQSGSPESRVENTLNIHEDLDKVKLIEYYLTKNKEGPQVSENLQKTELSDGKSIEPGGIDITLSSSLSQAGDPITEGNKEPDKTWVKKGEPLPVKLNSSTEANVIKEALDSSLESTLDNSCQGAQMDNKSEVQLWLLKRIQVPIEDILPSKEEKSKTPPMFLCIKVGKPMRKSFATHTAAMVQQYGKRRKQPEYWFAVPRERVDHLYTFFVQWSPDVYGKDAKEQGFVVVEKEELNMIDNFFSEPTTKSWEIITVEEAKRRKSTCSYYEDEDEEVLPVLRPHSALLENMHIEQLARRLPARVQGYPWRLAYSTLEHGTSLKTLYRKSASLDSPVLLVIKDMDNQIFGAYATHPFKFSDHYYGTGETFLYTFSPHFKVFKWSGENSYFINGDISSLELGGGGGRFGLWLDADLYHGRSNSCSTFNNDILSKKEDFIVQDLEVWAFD
UniProt Q9BW27, sequence (Q9BW27 whole entry, looked up): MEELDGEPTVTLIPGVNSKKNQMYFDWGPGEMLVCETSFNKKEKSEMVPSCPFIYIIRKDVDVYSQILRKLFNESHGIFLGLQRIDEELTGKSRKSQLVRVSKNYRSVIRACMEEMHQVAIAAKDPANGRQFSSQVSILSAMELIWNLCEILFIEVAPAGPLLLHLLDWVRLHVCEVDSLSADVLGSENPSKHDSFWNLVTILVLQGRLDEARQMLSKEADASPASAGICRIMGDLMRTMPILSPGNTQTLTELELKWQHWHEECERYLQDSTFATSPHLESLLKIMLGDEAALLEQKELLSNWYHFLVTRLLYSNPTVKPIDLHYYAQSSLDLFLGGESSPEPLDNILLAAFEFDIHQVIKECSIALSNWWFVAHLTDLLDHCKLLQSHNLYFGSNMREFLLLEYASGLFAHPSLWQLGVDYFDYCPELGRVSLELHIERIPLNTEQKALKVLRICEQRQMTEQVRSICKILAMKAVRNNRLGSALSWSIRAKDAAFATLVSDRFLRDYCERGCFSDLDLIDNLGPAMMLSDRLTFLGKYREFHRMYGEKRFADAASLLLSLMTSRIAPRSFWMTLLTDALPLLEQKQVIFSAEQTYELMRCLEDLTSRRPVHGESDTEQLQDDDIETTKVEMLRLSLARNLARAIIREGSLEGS
UniProt Q8NCF5, sequence (Q8NCF5 whole entry, looked up): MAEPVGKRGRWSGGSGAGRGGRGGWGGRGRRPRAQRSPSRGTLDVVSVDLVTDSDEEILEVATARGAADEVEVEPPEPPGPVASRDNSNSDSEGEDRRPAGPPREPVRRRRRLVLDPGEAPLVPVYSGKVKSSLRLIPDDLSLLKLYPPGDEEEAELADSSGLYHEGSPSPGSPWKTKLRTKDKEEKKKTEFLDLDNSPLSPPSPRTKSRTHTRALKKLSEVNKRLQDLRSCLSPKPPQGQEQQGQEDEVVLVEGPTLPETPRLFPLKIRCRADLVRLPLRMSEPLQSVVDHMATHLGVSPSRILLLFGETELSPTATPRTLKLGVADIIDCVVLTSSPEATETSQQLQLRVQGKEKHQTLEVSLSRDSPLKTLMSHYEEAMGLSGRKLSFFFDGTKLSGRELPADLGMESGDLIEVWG
UniProt Q9UI09, sequence (Q9UI09 whole entry, looked up): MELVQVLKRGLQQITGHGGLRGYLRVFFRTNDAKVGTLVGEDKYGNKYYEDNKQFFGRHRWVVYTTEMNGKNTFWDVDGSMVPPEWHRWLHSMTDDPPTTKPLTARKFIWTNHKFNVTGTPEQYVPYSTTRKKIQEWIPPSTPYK
UniProt Q9H1E3, sequence (Q9H1E3 whole entry, looked up): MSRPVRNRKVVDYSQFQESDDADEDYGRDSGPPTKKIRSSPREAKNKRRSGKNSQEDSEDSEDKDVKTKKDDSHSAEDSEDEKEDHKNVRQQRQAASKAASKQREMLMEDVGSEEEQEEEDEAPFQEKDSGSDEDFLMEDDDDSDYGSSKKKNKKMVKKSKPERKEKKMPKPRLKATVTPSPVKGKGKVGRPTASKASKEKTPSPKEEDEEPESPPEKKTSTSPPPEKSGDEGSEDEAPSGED
UniProt Q01804, sequence (Q01804 whole entry, looked up): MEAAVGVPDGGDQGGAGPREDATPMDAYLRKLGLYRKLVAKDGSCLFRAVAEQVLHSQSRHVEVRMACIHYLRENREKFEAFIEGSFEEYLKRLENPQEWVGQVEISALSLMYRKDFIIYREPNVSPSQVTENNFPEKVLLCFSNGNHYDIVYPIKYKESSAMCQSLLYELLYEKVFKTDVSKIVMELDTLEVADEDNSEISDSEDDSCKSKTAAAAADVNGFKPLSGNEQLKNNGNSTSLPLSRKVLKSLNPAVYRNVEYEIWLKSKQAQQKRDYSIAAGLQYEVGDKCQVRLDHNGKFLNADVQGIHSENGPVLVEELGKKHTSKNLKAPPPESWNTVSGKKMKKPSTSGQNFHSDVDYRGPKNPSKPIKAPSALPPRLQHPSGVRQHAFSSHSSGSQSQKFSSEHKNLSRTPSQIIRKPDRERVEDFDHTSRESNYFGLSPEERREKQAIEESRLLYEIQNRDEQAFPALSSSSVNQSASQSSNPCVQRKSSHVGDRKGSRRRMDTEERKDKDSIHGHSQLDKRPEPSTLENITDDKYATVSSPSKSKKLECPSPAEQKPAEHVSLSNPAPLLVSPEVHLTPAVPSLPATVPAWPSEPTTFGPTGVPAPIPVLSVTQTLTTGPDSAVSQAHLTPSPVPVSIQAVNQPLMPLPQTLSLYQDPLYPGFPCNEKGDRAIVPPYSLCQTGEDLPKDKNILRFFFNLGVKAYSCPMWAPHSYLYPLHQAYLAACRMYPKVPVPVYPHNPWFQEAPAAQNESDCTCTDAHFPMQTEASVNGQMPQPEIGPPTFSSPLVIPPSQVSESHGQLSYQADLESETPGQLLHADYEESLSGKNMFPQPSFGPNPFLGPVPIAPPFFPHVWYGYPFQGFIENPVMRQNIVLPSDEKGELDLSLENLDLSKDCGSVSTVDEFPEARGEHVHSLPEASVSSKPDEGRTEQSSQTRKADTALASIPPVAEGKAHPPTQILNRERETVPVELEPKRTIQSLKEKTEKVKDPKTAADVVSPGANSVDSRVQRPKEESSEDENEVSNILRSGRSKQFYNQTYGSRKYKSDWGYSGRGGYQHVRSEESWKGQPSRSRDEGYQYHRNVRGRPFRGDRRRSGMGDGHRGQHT
UniProt Q9HBL8, sequence (Q9HBL8 whole entry, looked up): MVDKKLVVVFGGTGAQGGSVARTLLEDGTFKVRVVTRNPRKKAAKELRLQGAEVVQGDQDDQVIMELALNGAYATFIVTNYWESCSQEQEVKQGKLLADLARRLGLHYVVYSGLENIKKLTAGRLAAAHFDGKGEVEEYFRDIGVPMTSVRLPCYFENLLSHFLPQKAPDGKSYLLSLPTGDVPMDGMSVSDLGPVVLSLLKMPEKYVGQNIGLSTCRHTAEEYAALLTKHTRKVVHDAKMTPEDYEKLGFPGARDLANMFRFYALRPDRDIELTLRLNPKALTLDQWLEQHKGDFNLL
UniProt Q9NWU1, sequence (Q9NWU1 whole entry, looked up): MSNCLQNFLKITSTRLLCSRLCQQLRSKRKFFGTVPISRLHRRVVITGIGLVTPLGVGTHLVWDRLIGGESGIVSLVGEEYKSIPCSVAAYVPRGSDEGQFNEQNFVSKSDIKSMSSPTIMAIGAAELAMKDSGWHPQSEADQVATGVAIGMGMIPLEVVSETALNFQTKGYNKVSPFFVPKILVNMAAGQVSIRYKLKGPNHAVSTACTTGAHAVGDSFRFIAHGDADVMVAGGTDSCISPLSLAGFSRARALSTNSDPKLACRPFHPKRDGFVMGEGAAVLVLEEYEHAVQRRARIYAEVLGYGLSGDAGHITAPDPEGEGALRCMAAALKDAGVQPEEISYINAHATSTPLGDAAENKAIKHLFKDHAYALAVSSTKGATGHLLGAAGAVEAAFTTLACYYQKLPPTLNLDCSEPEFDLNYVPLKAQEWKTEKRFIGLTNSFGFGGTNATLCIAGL
UniProt Q96DE0, sequence (Q96DE0 whole entry, looked up): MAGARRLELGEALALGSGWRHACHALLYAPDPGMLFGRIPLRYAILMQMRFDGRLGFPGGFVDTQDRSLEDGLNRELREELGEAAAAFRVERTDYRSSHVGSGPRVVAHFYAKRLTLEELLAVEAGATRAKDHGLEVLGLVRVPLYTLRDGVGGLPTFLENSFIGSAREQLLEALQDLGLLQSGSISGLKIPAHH

Target	log2 fold change
NOB1 (UniProt Q9ULX3)	-0.047
MRPS25 (UniProt P82663)	-0.021
NACC1 (UniProt Q96RE7)	-0.063
NEMP1 (UniProt O14524)	-0.111
MTHFD1 (UniProt P11586)	0.003
OXSM (UniProt Q9NWU1)	0.038
MT-ATP6 (UniProt P00846)	-0.018
OTUD4 (UniProt Q01804)	-0.014
MRPL50 (UniProt Q8N5N7)	-0.011
NFATC2 (UniProt Q13469)	0.007
NUP205 (UniProt Q92621)	-0.024
MRPS24 (UniProt Q96EL2)	0.067
MINK1 (UniProt Q8N4C8)	-0.007
NUP85 (UniProt Q9BW27)	-0.021
NOP56 (UniProt O00567)	-0.067
P4HA2 (UniProt O15460)	0.003
NCAPH (UniProt Q15003)	0.024
MRPS15 (UniProt P82914)	-0.07
NA, A0A096LPI6	0.005
NQO1 (UniProt P15559)	0.161

Target	log2 fold change
NIBAN1 (UniProt Q9BZQ8)	-0.013
MPHOSPH10 (UniProt O00566)	-0.023
NCAPD2 (UniProt Q15021)	0.111
NFATC2IP (UniProt Q8NCF5)	0.067
NARS2 (UniProt Q96I59)	-0.056
NMT2 (UniProt O60551)	0.146
MTHFS (UniProt P49914)	0.065
NUCKS1 (UniProt Q9H1E3)	-0.167
MYH11 isoform 2 (UniProt P35749)	0.03
NUP160 (UniProt Q12769)	0.004
NDUFA12 (UniProt Q9UI09)	-0.027
NUDT21 (UniProt O43809)	-0.166
NCOA7 (UniProt Q8NI08)	-0.011
MON2 isoform 5 (UniProt Q7Z3U7)	0.02
NMRAL1 (UniProt Q9HBL8)	0.061
NMNAT1 (UniProt Q9HAN9)	-0.121
MND1 (UniProt Q9BWT6)	-0.029
NUDT16 (UniProt Q96DE0)	-0.057
NGLY1 (UniProt Q96IV0)	0.01
